A number with no mark means an inactive call. Calls of active or inactive are those of the source.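 Rule for the calls: active = IC50 below 10 µM at human M5 in a calcium flux test, acting as a negative modulator; inactive = the rest.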
What follows are compounds tested against Muscarinic acetylcholine receptor M5 (Homo sapiens) (UniProt P08912) (assay: M5 muscarinic receptor negative allosteric modulators, cell-based, single concentration, human M5 (AID 743025)). Conditions: CHO-K1 hM5, ACh EC80 calcium flux, Fluo-4; at 10 µM; hits give low values.
Muscarinic acetylcholine receptor M5 (Homo sapiens), sequence (P08912 whole entry, looked up): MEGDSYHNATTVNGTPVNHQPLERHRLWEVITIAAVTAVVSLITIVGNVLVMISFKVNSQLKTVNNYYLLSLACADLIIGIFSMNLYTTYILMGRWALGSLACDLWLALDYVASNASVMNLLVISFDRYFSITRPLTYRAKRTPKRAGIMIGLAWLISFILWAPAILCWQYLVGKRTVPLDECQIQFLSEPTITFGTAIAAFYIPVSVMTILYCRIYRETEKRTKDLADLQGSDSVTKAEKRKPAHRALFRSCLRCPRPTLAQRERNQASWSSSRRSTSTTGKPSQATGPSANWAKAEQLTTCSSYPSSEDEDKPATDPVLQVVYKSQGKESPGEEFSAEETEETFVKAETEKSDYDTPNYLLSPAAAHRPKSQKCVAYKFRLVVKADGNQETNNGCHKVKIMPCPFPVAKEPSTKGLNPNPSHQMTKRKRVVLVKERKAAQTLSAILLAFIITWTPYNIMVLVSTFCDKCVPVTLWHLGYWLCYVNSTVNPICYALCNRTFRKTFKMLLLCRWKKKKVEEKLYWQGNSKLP

Question: Which activity remaining does the source give for `O=C1c2ccccc2C2(c3ccccc3)N1CCN2C(=O)c1c(F)cccc1F` (configuration not stated) here?
Answer: 84%

Question: How did the activity remaining turn out when `O=C(c1ccc(SC(F)(F)F)cc1)N1CCN2C(=O)c3ccccc3C12c1ccc(Cl)cc1` (configuration not stated) was run?
Answer: 4.43% (active)

Question: With `O=C(c1ccc(OC(F)(F)F)cc1)N1CCN2C(=O)c3ncccc3C12c1ccccc1` (configuration not stated) as the compound, how does the activity remaining read?
Answer: 73.1%

Question: Which activity remaining does the source give for `COc1cccc(C(=O)N2CCN3C(=O)c4ccccc4C23c2ccc(Cl)cc2)c1` (configuration not stated) here?
Answer: 17.5% (active)

Question: For `O=C(c1ccc(F)c(F)c1)N1CCN2C(=O)c3ccccc3C12c1ccccc1` (configuration not stated), which activity remaining is on record?
Answer: 0.88% (active)

Question: `Cc1ccc(C(=O)N2CCN3C(=O)c4ncccc4C23c2ccccc2)cc1` (configuration not stated) was tested. Which activity remaining did it give?
Answer: 63.1%

Question: Which activity remaining does the source give for `CC(C)(C)NC(=O)N1CCCN2C(=O)c3ccccc3C12c1ccccc1` (configuration not stated) here?
Answer: 83.3%

Question: Which activity remaining does the source give for `Cc1ccc(C23c4ccccc4C(=O)N2CCN3C(=O)c2ccc(C(F)(F)F)cc2)cc1` (configuration not stated) here?
Answer: 28.6% (active)

Question: How did the activity remaining turn out when `O=C(c1ccco1)N1CCN2C(=O)c3ccccc3C12c1ccccc1` (configuration not stated) was run?
Answer: 81.3%

Question: `O=C(c1ccc(Cl)c(Cl)c1)N1CCN2C(=O)c3ccccc3C12c1ccccc1` (configuration not stated) was tested. Which activity remaining did it give?
Answer: 30.5% (active)

Question: `O=C(c1cc(F)cc(F)c1)N1CCN2C(=O)c3ccccc3C12c1ccccc1` (configuration not stated) was tested. Which activity remaining did it give?
Answer: 4.21% (active)

Question: How did the activity remaining turn out when `O=C(c1cccc(F)c1)N1CCN2C(=O)c3ccccc3C12c1ccccc1` (configuration not stated) was run?
Answer: 86%

Question: Which activity remaining does the source give for `COc1cc(C(=O)N2CCN3C(=O)c4ccccc4C23c2ccc(Cl)cc2)cc(OC)c1OC` (configuration not stated) here?
Answer: 63.4%

Question: How did the activity remaining turn out when `CCCN1C(=O)c2ccccc2C1c1ccccc1` (configuration not stated) was run?
Answer: 86.1%

Question: Which activity remaining does the source give for `Cc1ccc(C(=O)N2CCN3C(=O)c4ccccc4C23c2ccccc2)cc1` (configuration not stated) here?
Answer: 70.2%

Question: `O=C(c1ccc(F)cc1Cl)N1CCN2C(=O)c3ccccc3C12c1ccccc1` (configuration not stated) was tested. Which activity remaining did it give?
Answer: 64.1%

Question: With `O=C(c1ccc(-c2ccccc2)cc1)N1CCN2C(=O)c3ccccc3C12c1ccccc1` (configuration not stated) as the compound, how does the activity remaining read?
Answer: 62.7%

Question: Which activity remaining does the source give for `O=C(c1ccc(F)cc1F)N1CCN2C(=O)c3ccccc3C12c1ccccc1` (configuration not stated) here?
Answer: 69%

Question: For `Cc1cccc(C(=O)N2CCN3C(=O)c4ncccc4C23c2ccccc2)c1` (configuration not stated), which activity remaining is on record?
Answer: 68.9%

Question: Which activity remaining does the source give for `O=C(c1cccc(C(F)(F)F)c1)N1CCCN2C(=O)c3ccccc3C12c1ccc(Cl)cc1` (configuration not stated) here?
Answer: 78.6%

Question: `Cc1ccc(C23c4ccccc4C(=O)N2CCN3C(=O)c2cccc(C(F)(F)F)c2)cc1` (configuration not stated) was tested. Which activity remaining did it give?
Answer: 28.8% (active)

Question: `O=C(c1ccc(Cl)cc1)N1CCN2C(=O)c3ccccc3C12c1ccccc1` (configuration not stated) was tested. Which activity remaining did it give?
Answer: 89.9%

Question: With `CS(=O)(=O)c1ccc(C23c4ccccc4C(=O)N2CCN3C(=O)c2ccc(F)c(F)c2)cc1` (configuration not stated) as the compound, how does the activity remaining read?
Answer: 77.3%

Question: How did the activity remaining turn out when `Cc1cccc(C(=O)N2CCN3C(=O)c4ccccc4C23c2ccccc2)c1` (configuration not stated) was run?
Answer: 52.7% (active)

Question: For `O=C(c1ccccc1)N1CCN2C(=O)c3ccccc3C12c1ccc(Cl)cc1` (configuration not stated), which activity remaining is on record?
Answer: 1.2% (active)

Question: For `O=C(c1ccccc1)N1CCCC1c1ccccc1` (configuration not stated), which activity remaining is on record?
Answer: 88.8%

Question: For `O=C(c1ccncc1)N1CCN2C(=O)c3ccccc3C12c1ccccc1` (configuration not stated), which activity remaining is on record?
Answer: 98.6%

Question: For `O=C1c2ccccc2C2(c3ccccc3)N(Cc3ccc(F)cc3)CCN12` (configuration not stated), which activity remaining is on record?
Answer: 80.8%

Question: Which activity remaining does the source give for `O=C(c1ccc(C(F)(F)F)cc1)N1CCN2C(=O)c3ccccc3C12c1ccc(Cl)cc1` (configuration not stated) here?
Answer: 2.04% (active)

Question: For `Clc1ccc(C2(c3ccccc3)CCCN2)cc1` (configuration not stated), which activity remaining is on record?
Answer: 68.9%

Question: Which activity remaining does the source give for `O=C1c2ccccc2C2(c3ccc(Cl)cc3)NCCCN12` (configuration not stated) here?
Answer: 70.4%

Question: With `Cc1ccc(C(=O)N2CCN3C(=O)c4ccccc4C23c2ccc(Cl)cc2)cc1` (configuration not stated) as the compound, how does the activity remaining read?
Answer: 17.9% (active)

Question: Which activity remaining does the source give for `O=C(c1ccc(F)cc1)N1CCCN2C(=O)c3ccccc3C12c1ccc(Cl)cc1` (configuration not stated) here?
Answer: 76%

Question: For `COc1ccc(C23c4ccccc4C(=O)N2CCN3C(=O)c2cccc(F)c2)cc1` (configuration not stated), which activity remaining is on record?
Answer: 57.4% (active)

Question: With `O=C(c1cc(F)cc(F)c1)N1CCN2C(=O)c3ccccc3C12c1ccc(Cl)cc1` (configuration not stated) as the compound, how does the activity remaining read?
Answer: 3.53% (active)

Question: With `O=C1c2ccccc2C2(c3ccccc3)Nc3ccccc3N12` (configuration not stated) as the compound, how does the activity remaining read?
Answer: 81.8%

Question: `O=C(Nc1ccc(Cl)cc1)N1CCCN2C(=O)c3ccccc3C12c1ccccc1` (configuration not stated) was tested. Which activity remaining did it give?
Answer: 84.5%

— PubChem BioAssay AID743025 (Vanderbilt Specialized Chemistry Center, 2013)
